# Bioassay records (PubChem)
# Shown are actives, neighbours in structure and some others; about 3.3% of the full set was active somewhere.
# Tau FP inhib = qHTS for Inhibitors of Tau Fibril Formation, Fluorescence Polarization; Potency, µM (doses to about 57.7 µM), for inactives: at the top dose activity, negative = inhibition, usual class: inhibitors; K18 P301L tau heparin fibrillization, Alexa594 FP, 6 h; Microtubule-associated protein tau (Homo sapiens), P10636; 0.39% of 280,000 active; further: nearly all actives have a fitted effect of over 55% in size
# Target sequence (P10636 561-689 P618L limits assumed): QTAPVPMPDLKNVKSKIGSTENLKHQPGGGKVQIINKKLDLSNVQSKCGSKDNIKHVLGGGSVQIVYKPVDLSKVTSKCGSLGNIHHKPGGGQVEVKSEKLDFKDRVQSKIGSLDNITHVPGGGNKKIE
#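 Steps: dispense K18 P301L tau (15 uM plus 0.24 uM Alexa 594 tracer, final) in pH 7 sodium acetate; add compound; add heparin (20 uM final); incubate 6 hr, 37 C; add ThT (30 uM final); after 1 hr ambient, read FP.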
# Tau fluor cs = Counterscreen qHTS for Inhibitors of Tau Fibril Formation, Fluorescence Polarization | tau K18 P301L Alexa594 fluorescence, heparin fibrillization | Potency, µM (series often up to 57.7 µM), without a hit: at the top dose activity change, negative = decrease | 0.93% of 280,000 active; further: nearly all actives have a fitted effect of over 55% in size
#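 Human K18 P301L tau (15 uM unlabeled plus 0.24 uM Alexa 594-labeled, final) in 100 mM sodium acetate pH 7 was mixed with compound and 20 uM heparin and incubated 6 hr at 37 C.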
# Tau fibril ThT = qHTS for Inhibitors of Tau Fibril Formation, Thioflavin T Binding | Potency, µM (top dose mostly 57.4 µM), without a hit: at the highest dose activity, negative = inhibition, hits mostly inhibitors | AID 1460, 2008 | Microtubule-associated protein tau (Homo sapiens), P10636 | 2.1% of 270,000 active | recombinant tau K18 P301L, heparin-induced fibrillization, ThT fluorescence; further: nearly all actives have a fitted effect of over 55% in size
#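 Using a mix of unlabeled (15 uM) and Alexa 594-labeled (0.24 uM) tau K18 P301L, heparin-triggered fibrillization over 6 hr at 37 C was scored by ThT fluorescence.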
# KinaseGlo FLuc = Counterscreen for Luciferase (Kinase-Glo TM) Inhibition. Luciferin 4-monooxygenase (Photuris pensylvanica), Q27757. Kinase-Glo luciferase, ATP luminescence, 8 min. Potency, µM (highest dose often 38.3 µM), without a hit: at the highest dose activity change, negative = inhibition, usual class: inhibitors. 0.28% of 200,000 active; further: nearly all actives have a fitted effect of over 60% in size
#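 Kinase-Glo luciferase light output from ATP and luciferin was measured with 10 uM ATP, within the enzyme's linear range. Buffer: 50 mM imidazole pH 7.2, 50 mM KCl, 7 mM MgCl2, 0.01% Tween 20, 0.05% BSA; luminescence read after 8 min at ambient temperature.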
# NPSR antagonist = qHTS Assay for Antagonists of the Neuropeptide S Receptor: cAMP Signal Transduction | CHO-NPSR cells, cAMP TR-FRET, antagonist mode | 1% of 220,000 active | Potency, µM (titrated, usually from 38.3 µM), for the others: top-dose activity change, negative = inhibition, hits mostly inhibitors | Q6W5P4; further: nearly all actives have a fitted effect of over 50% in size
# * hit, by the source's call; ? = inconclusive; . = no result given; [ ] = remark or other dose. The call rests on the fitted dose curve; in most records, active means well fitted curve in the direction sought with a large enough effect; inconclusive means small, poorly fitted or top-dose-only effect, or another doubt; inactive means no such curve, though single readings can be large; an effect the other way counts as inactive or inconclusive. On the % scale 0 is the no-effect control and ±100 the full control effect; potency means the concentration at half of the fitted maximal effect.
SMILES,Tau FP inhib,Tau fluor cs,Tau fibril ThT,KinaseGlo FLuc,NPSR antagonist
CC(=O)c1c(CC(=O)O)[nH]n(-c2nc3ccccc3s2)c1=O,?,-8%,-5%,6.3µM*,-17%[46.1 µM]
CC(C)c1ccc(S(=O)(=O)c2cnc(SCC(=O)Nc3cccc(C(F)(F)F)c3)nc2N)cc1,13µM*,?,?,.,.
O=C(Oc1cccc2cccnc12)c1ccco1,-2%,-2%,-7%,0%,-5%[46.1 µM]
CC(=O)c1ccc(NC(=O)CCc2c(C)nn(-c3ccc(N4CCCCC4)nn3)c2C)cc1,0%,-13%,?,.,.
Cc1cc(NC(=O)c2ccccc2)sc1C,6%,-14%,?,11µM*,-5%[46.1 µM]
Cc1ccc2c(CN3CCN(Cc4ccccc4Cl)CC3)cc(=O)oc2c1,8%,-2%,-10%,.,.
Cc1cc(=O)n(CCCO)c(O)c1C#N,-8%,-3%,?,-3%,-5%[46.1 µM]
CC(=O)c1ccc(N2CCc3ccccc3C2)c([N+](=O)[O-])c1,2%,-22%,?,.,6%
C=CCc1cccc(C2C(C)CCC3C(=O)N4C(CCC(C)C4c4cccc(CC=C)c4)C(=O)N32)c1 (stereo unspecified),5%[11.6 µM],-12%[11.6 µM],-13%[11.5 µM],.,.
CC(=O)[C@@H]1[C@@H]2C(=O)N(c3ccc(F)c(Cl)c3)C(=O)[C@@H]2C2c3ccccc3C=CN21 (stereo partly specified),-3%,-17%,?,2%,-19%
COc1ccc(NC(=O)CSc2nc(-c3cc(OC)c(OC)c(OC)c3)[nH]c2-c2ccc(F)cc2)cc1,9%,7.1µM*[quencher],?,.,.
c1ccc(OCc2nc3ccccc3s2)cc1,1%,-6%,-15%,-23%,-13%[46.1 µM]
CC1=C(C)/C(=N\OS(=O)(=O)c2ccc(C)cc2)C=CC1=O,16µM*,?,10µM*,2%,?
O=C(CSc1nc2c([nH]c3ccccc32)c(=O)n1-c1ccccc1F)Nc1ccccc1C(F)(F)F,?,?,-7%,.,.
COc1cccc(CNC(=O)CSc2n[nH]c(-c3ccccc3Cl)n2)c1OC,-4%,-2%,-4%,.,.
Cc1ccccc1-c1cccc([C@@H]2C[C@H]3CN(Cc4cccnc4)C(=O)[C@]34CCCN24)c1,-2%,11%,-5%,.,4%
CCN1c2ccccc2-c2nc(SCC(=O)Nc3cccc(C(F)(F)F)c3)ncc2S1(=O)=O,28µM*,?,13%,.,.
Cc1[nH]c2ccccc2c1/C=N/Nc1nc(N2CCCCC2)nc(N2CCCCC2)n1,?,10µM*[quencher],?,-2%,-21%
COc1cc(/C=N/Nc2nc(C)cc(C)n2)ccc1OC(=O)c1ccco1,1%,-8%,?,-2%,-19%
N#C/C(=C/c1ccc(N2CCCCCC2)o1)c1ccc(Cl)cc1,?,?,25µM*,-3%,10µM*
O=C(COc1ccc(/C=N/NC(=O)c2cc3ccccc3o2)cc1Br)Nc1ccccc1,?,-15%,?,-2%,10µM*
CC(=O)[C@@]1(O)C(C)CC2C3C=C(C)C4=Cc5c(cnn5-c5ccccc5)C[C@]4(C)C3C(O)C[C@@]21C (stereo partly specified),3%,-12%,-17%,.,?
CCOC(=O)CN=C1CC(C)(C)CC2=C1Sc1ncnc(N(C)C)c1N2,-19%,?,16µM*,-1%,-22%[46.1 µM]
COc1ccc(C2(C(=O)c3ccccc3)C(=O)c3ccccc3C2=O)cc1,?,?,14µM*,.,-26%
COc1ccc(OC)c(Nc2nc(-c3sc(NC(=O)C(C)(C)C)nc3C)cs2)c1,14%,14µM*[quencher],?,-2%,-17%[46.1 µM]
C/C(=N\Nc1ccc([N+](=O)[O-])cc1)c1cccc(N)c1,?,16µM*[quencher],3.5µM*,1%,-15%[46.1 µM]
